8 compounds from PubChem BioAssay (Tox21) can be followed below.

Inconclusive results are not listed. Calls of active or inactive are those of the source. Unless noted, calls follow the shape of the full dose curve.

A short description of assay [1]: Nuclear factor erythroid 2-related factor 2/antioxidant responsive element (Nrf2/ARE) small molecule agonists: qHTS cell viability counter screen in human keratinocytes (AID 1919968; active = well fitted curve in the direction sought with a large enough effect in the repeat runs; an effect the other way counts as inactive or inconclusive; also: nearly all actives have a fitted effect of over 55% in size; also: potency is read from the fitted curve at half-maximal effect). The method in brief: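 In human HaCaT keratinocytes stably expressing an ARE-driven luciferase, compound exposure lasted 23 h at 37 C under 5% CO2. Viable cells are quantified with a protease-based fluorogenic reagent (CellTiter-Fluor) read 1 h after addition.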
For orientation: Quantitative high-throughput screening tests each substance at several concentrations.

The nature of assay [2]: Nuclear factor erythroid 2-related factor 2/antioxidant responsive element (Nrf2/ARE) small molecule agonists: luciferase reporter gene qHTS assay in human keratinocytes (AID 1919969). Also: nearly all actives have a fitted effect of over 35% in size. Also: potency is read from the fitted curve at half-maximal effect. Background: In a reporter assay the amount or activity of a reporter protein is the signal.
Assay [3] has as its target Gonadotropin-releasing hormone receptor (Homo sapiens) (UniProt P30968). Put plainly: Human gonadotropin-releasing hormone receptor (GnRHR) small molecule agonists, calcium flux assay in GnRHR-HEK293 cells (AID 1920063). Also: nearly all actives have a fitted effect of over 35% in size. The method, boiled down: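 Intracellular calcium rise is the read-out: engineered human GnRHR HEK293 cells, dye-loaded, are exposed to DMSO-dissolved compounds and fluorescence at Ex/Em 480/540 is tracked for 3 min.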
Background: Calcium assays in cells follow changes in intracellular calcium, usually with a dye or a luminescent sensor.

The target of assay [4] is KiSS-1 receptor (Homo sapiens) (UniProt Q969F8). As to the kind of experiment: Human kisspeptin (KISS1R) small molecule agonists, calcium flux assay in KISS1R-HEK293 cells (AID 1920064; active = well fitted curve in the direction sought with a large enough effect in the repeat runs; an effect the other way counts as inactive or inconclusive). The method in brief:
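Concentration-response testing used 15 concentrations in triplicate on human KISS1R-expressing HEK293 cells. Calcium-dependent fluorescence (Ex/Em 480/540) was followed kinetically for 3 min after compound transfer.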

A short description of assay [5]: G protein-coupled receptor (GPCR) small molecule agonists, calcium flux assay: HEK293 wild type cell line counter screen (AID 1920065). The method in brief:
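Fluorescence intensity signals activation. After overnight (18 h) culture and a 1 h calcium dye load at 37 C, compounds are added by pin tool and the plate read at 480/540 nm for 3 min in 1 s steps.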

Assay [6] is described as follows: p53 small molecule agonists, cell-based qHTS assay with human liver microsomes (AID 1963577). The method, boiled down: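 p53RE-bla reporter cells were pre-incubated 5 h at 37 C, then treated with compounds plus human liver microsomes (0.5 mg/mL final) and NADPH (0.5 mg/mL final) for 16 h at 37 C. Beta-lactamase activity was read by LiveBLAzer fluorescence after 2 h at room temperature.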

The nature of assay [7]: p53 small molecule agonists, cell-based qHTS assay with rat liver microsomes (AID 1963578). The method in brief: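 p53RE-bla cells were exposed to compounds together with rat liver microsomes (0.5 mg/mL final) and NADPH (0.5 mg/mL final) for 16 h at 37 C, then read by LiveBLAzer beta-lactamase fluorescence after 2 h at room temperature.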
A short description of assay [8]: p53 small molecule agonists, cell-based qHTS assay with human liver microsomes: qHTS cell viability counter screen (AID 1963579). Also: nearly all actives have a fitted effect of over 45% in size. The method, boiled down: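 p53RE-bla cells (4,000/well) were pre-incubated 5 h at 37 C, then given compounds in DMSO plus human liver microsomes (0.5 mg/mL final) and NADPH (0.5 mg/mL final) for 16 h at 37 C. Viability was read by CellTiter-Glo luminescence.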

Assay [9] is described as follows: p53 small molecule agonists, cell-based qHTS assay with rat liver microsomes: qHTS cell viability counter screen (AID 1963580). Also: nearly all actives have a fitted effect of over 45% in size. The method, boiled down: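 After the beta-lactamase ratio was read, CellTiter-Glo was added to the same wells and luminescence measured at 30 min; cells had been treated 16 h at 37 C with compounds, rat liver microsomes and NADPH (0.5 mg/mL final each).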

A short description of assay [10]: p53 small molecule agonists, cell-based qHTS assay: qHTS cell viability counter screen (AID 1963581). Also: nearly all actives have a fitted effect of over 45% in size. The method in brief:
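Luminescence from CellTiter-Glo, reflecting ATP content, serves as the cytotoxicity measure; it is taken after the 2 h reporter substrate step in HCT-116 p53RE-bla cells dosed for 16 h at 37 C.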

The nature of assay [11]: p53 small molecule agonists, cell-based qHTS assay (AID 1963582; active = well fitted activation curve with a large enough effect in the signal ratio in the repeat runs, not every such curve was filed as active; the % refers to the signal ratio). The method in brief: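 After plating, p53RE-bla cells sat 5 h in the incubator; compounds or DMSO vehicle were pinned in; a 16 h incubation at 37 C followed; FRET substrate was added and, 2 h later at RT, fluorescence was measured.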
Assay [12] addresses 5-hydroxytryptamine receptor 2A (Homo sapiens) (UniProt P28223). Put plainly: 5-hydroxytryptamine receptor 2A (HTR2A) small molecule antagonists, cell-based qHTS assay (AID 1963586). Also: nearly all actives have a fitted effect of over 45% in size. The method, boiled down: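 CHO cells stably expressing human HTR2A were plated for 18 h at 37 C, then loaded with calcium dye for 1 h. Compounds were preincubated 5 min at room temperature before DOI (4 nM solution) was added. Kinetic fluorescence was read for 3 min.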

Assay [13] addresses Muscarinic acetylcholine receptor M1 (Homo sapiens) (UniProt P11229). Put plainly: Cholinergic receptor muscarinic 1 (CHRM1) small molecule antagonists, cell-based qHTS assay (AID 1963588). Also: nearly all actives have a fitted effect of over 40% in size. The method, boiled down:
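Compounds were tested at 15 concentrations in three independent runs. Dye-loaded CHRM1-CHO cells were exposed 5 min at room temperature before stimulation by acetylcholine added at 50nM. Intracellular calcium was read kinetically on FDSS for 3 min.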

The target is the same in assay [14]. As to the kind of experiment: Cholinergic receptor muscarinic 1 (CHRM1) small molecule agonists, cell-based qHTS assay (AID 1963589). Also: nearly all actives have a fitted effect of over 35% in size. The method, boiled down:
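Fluorescent calcium dye reports M1 activation in stably transfected CHO cells. Compounds, 15 concentrations, added after 1 h dye loading at 37 C; kinetic reading at 1 sec intervals.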

Assay [15] can be described thus: cAMP Responsive Elements (CRE) small molecule agonists, cell-based qHTS assay (AID 1963590). The method, boiled down:
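Compound exposure lasted 3 h at 37 C/5% CO2 in CRE-bla HEK 293T cells grown in assay medium with 10% dialyzed FBS and 25 mM HEPES. Reporter signal came from LiveBLAzer B/G FRET substrate, 2 h, room temperature.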

Assay [16] in a line: cAMP Responsive Elements (CRE) small molecule antagonists, cell-based qHTS assay (AID 1963591; active = well fitted inhibition curve with a large enough effect in the signal ratio in the repeat runs, not every such curve was filed as active; the % refers to the signal ratio). The method, boiled down: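 Stimulation used NKH477 at a final 0.25 uM for 3 h in compound-treated CRE-bla HEK293T cells, seeded 18 h beforehand. Reporter activity was measured with LiveBLAzer B/G FRET substrate after 2 h at room temperature.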
In assay [17] the target is Beta-2 adrenergic receptor (Homo sapiens) (UniProt P07550). Put plainly: Adrenergic beta2 receptor (ADRB2) small molecule antagonists, cell-based qHTS assay (AID 1963592). Also: series mostly up to about 92 µM; nearly all actives have a fitted effect of over 50% in size. The method, boiled down:
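Assay format: CHO-ADRB2 cells, 18-20hr seeding at 37C/5% CO2, then compound plus 1nM isoproterenol agonist mix for 0.5hr RT. Homogeneous time-resolved fluorescence cAMP detection after 1hr, expressed as 665/615 nm ratio.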

Assay [18] addresses D(2) dopamine receptor (Homo sapiens) (UniProt P14416). As to the kind of experiment: Dopamine D2 receptor (DRD2) small molecule agonists, cell-based qHTS assay (AID 1963594). Also: nearly all actives have a fitted effect of over 35% in size. The method, boiled down: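 HEK293 cells stably expressing human DRD2, pre-treated with PDE inhibitor Ro20-1724 (0.1 mM final) and compound 10 min at room temperature, then stimulated with NKH477 (200nM […]) for 30 min. cAMP read by HTRF (665/620 nm).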

Assay [19] shares this target. As to the kind of experiment: Dopamine D2 receptor (DRD2) small molecule antagonists, cell-based qHTS assay (AID 1963595; active = well fitted inhibition curve with a large enough effect in the signal ratio in the repeat runs, with a control signal flat; the % refers to the signal ratio). The method, boiled down: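 HTRF cAMP read-out at 665 and 620 nm emission (340 nm excitation). Antagonist mode: compounds were tested against 12 nM quinpirole in DRD2-HEK293 cells, with 200 nM NKH477 raising cAMP and 0.1 mM Ro20-1724 blocking its breakdown.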

Assay [20] deals with 5-hydroxytryptamine receptor 2A (Homo sapiens) (UniProt P28223). Put plainly: 5-hydroxytryptamine receptor 2A (HTR2A) small molecule agonists, cell-based qHTS assay (AID 1963587). Also: nearly all actives have a fitted effect of over 30% in size. The method in brief:
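CHO cells stably expressing human HTR2A, plated 18 h, loaded with calcium dye 1 h at 37 C. Agonist mode: compounds added and intracellular calcium fluorescence recorded kinetically for 2 min at 1 sec intervals.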

Chain of 5-hydroxytryptamine receptor 2A (Homo sapiens) (P28223 whole entry, looked up): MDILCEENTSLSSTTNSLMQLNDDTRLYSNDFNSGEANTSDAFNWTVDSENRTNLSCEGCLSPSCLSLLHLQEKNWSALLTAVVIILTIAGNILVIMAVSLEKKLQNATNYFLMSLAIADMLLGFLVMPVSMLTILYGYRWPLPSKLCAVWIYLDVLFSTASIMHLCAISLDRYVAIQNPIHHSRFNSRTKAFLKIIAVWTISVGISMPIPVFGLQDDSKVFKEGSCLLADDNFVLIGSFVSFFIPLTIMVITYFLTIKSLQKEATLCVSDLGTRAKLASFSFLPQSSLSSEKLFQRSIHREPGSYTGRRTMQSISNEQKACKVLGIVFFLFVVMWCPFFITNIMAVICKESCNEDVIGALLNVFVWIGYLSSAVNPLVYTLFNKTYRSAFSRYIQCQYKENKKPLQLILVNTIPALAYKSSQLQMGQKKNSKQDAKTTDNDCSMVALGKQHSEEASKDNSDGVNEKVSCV
Chain of Beta-2 adrenergic receptor (Homo sapiens) (P07550 whole entry, looked up): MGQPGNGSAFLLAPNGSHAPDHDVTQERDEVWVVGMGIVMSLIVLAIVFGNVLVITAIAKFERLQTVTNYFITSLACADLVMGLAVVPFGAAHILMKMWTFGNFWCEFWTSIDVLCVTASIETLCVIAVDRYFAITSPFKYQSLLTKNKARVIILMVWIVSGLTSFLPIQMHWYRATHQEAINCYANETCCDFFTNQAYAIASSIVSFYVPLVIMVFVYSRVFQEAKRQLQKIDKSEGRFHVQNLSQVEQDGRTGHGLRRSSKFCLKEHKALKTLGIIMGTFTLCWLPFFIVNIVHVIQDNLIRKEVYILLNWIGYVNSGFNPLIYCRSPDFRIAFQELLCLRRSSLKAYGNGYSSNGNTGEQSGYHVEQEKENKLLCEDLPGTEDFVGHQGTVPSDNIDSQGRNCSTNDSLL
Chain of Gonadotropin-releasing hormone receptor (Homo sapiens) (P30968 whole entry, looked up): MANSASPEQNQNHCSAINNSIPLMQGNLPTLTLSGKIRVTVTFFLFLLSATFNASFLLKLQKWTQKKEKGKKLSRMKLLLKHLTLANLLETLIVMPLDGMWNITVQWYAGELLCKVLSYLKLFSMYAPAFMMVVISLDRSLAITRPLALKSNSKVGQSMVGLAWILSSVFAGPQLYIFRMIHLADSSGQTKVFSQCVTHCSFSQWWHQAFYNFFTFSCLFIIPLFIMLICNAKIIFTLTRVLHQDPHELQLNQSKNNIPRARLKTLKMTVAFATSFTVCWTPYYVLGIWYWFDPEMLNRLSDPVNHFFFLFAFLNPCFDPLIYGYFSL
Chain of D(2) dopamine receptor (Homo sapiens) (P14416 whole entry, looked up): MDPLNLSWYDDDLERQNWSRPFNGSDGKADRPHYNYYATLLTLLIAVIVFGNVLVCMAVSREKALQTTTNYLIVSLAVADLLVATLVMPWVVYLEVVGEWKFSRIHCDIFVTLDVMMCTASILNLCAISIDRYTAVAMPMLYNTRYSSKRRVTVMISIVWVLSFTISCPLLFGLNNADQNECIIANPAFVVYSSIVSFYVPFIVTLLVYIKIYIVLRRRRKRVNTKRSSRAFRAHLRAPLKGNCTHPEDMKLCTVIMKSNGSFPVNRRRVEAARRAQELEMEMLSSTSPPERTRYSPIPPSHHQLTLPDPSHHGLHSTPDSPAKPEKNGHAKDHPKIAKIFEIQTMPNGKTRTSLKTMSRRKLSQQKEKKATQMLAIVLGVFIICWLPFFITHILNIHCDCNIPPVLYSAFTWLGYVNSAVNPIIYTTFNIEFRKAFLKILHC
Chain of Muscarinic acetylcholine receptor M1 (Homo sapiens) (P11229 whole entry, looked up): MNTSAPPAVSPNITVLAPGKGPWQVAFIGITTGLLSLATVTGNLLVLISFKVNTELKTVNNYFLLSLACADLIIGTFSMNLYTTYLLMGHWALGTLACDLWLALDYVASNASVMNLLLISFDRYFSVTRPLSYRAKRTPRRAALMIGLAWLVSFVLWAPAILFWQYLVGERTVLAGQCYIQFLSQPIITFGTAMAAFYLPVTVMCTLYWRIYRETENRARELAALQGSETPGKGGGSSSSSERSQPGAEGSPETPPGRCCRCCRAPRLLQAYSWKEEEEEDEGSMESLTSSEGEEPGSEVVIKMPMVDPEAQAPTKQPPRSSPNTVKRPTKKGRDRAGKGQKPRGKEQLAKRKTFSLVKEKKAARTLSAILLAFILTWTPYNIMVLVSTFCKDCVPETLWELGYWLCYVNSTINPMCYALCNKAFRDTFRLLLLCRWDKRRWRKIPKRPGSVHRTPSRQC
Chain of KiSS-1 receptor (Homo sapiens) (Q969F8 whole entry, looked up): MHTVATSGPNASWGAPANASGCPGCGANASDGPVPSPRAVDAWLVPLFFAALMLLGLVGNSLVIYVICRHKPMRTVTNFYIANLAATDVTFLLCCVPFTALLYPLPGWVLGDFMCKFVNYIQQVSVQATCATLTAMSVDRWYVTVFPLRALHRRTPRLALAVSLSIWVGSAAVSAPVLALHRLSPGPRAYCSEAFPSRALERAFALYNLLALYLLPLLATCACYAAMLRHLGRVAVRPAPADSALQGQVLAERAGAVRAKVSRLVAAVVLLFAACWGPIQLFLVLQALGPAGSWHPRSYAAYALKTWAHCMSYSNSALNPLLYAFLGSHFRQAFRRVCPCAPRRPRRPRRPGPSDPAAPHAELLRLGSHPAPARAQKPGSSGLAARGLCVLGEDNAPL

For `NC(=O)CF`, the Potency entry in assay [1], in assay [2], in assay [3], in assay [4], in [5] and in assay [6] was “inactive” each time. In addition, the Potency result in [7], in [8], in [9], in assay [10], in assay [11] and in [12] was “inactive” in each case. The Potency entry in [13], in assay [14], in assay [15], in [16], in assay [17] and in assay [18] was “inactive” each time. Further, the Potency entry in [19] was “inactive”.

Consider `CC(C)OC(=S)S`, for which the Potency in assay [1] is 30.6 µM (active); in assay [2], 15.4 µM (active). The Potency result in assay [3], in [4], in assay [5], in assay [6], in assay [7] and in [8] was “inactive” in each case. The Potency result in [9], in [10], in assay [11], in assay [20], in assay [13] and in [15] was “inactive” in each case. For the same compound, the Potency result in [16], in [17] and in assay [19] was “inactive” throughout.

Take `CCC(Cl)[N+](=O)[O-]` (configuration not stated): the Potency result in assay [1], in assay [2], in assay [3], in assay [4], in assay [5] and in assay [6] was “inactive” each time. Moreover, the Potency result in assay [7], in assay [8], in [9], in [10], in [11] and in assay [20] was “inactive” in each case. Besides, the Potency entry in assay [13], in [14], in assay [15], in [16], in assay [17] and in [19] was “inactive” in each case.

With `CC(C)CCCCCCOC(=O)c1ccccc1C(=O)OCCCCCCC(C)C`, the Potency result in assay [1], in assay [2], in assay [3], in [4], in assay [5] and in assay [6] was “inactive” in each case. Besides, the Potency result in assay [7], in assay [8], in assay [9], in assay [10], in assay [11] and in [20] was “inactive” throughout. Moreover, the Potency result in assay [13], in assay [14], in assay [16], in [17], in [18] and in [19] was “inactive” throughout.

In the case of `N#CC(Cl)Cl`, the Potency result in assay [1], in [3], in assay [4], in assay [5], in assay [6] and in assay [7] was “inactive” in each case. Also, the Potency result in assay [8], in assay [9], in assay [10], in assay [11], in assay [12] and in [13] was “inactive” each time. Further, the Potency entry in [14], in [15], in assay [16], in assay [17], in assay [18] and in assay [19] was “inactive” each time. Further, the Potency in assay [2] is 59.5 µM (active).

For the compound `CC(C#N)CCC#N` (configuration not stated), the Potency entry in assay [1], in assay [2], in assay [3], in assay [4], in assay [5] and in assay [6] was “inactive” in each case. Moreover, the Potency result in assay [7], in [8], in assay [9], in [10], in assay [11] and in [20] was “inactive” in each case. Also, the Potency entry in assay [13], in assay [14], in [15], in [16], in [18] and in [19] was “inactive” throughout.

Turning to `CCC(=O)Nc1ccc(Cl)c(Cl)c1`, the Potency entry in [1], in [2], in assay [3], in [4], in [5] and in assay [6] was “inactive” in each case. Moreover, the Potency result in assay [7], in [8], in assay [9], in [10], in [11] and in assay [20] was “inactive” in each case. Besides, the Potency result in assay [13], in assay [14], in assay [15], in assay [16], in assay [17] and in assay [18] was “inactive” in each case. Besides, in assay [19], the Potency result is “inactive”.

Consider `CCCCON=O`, for which the Potency result in assay [1], in assay [2], in [3], in [4], in [5] and in assay [6] was “inactive” each time. For the same compound, the Potency result in assay [7], in [8], in [9], in [10], in assay [11] and in assay [20] was “inactive” throughout. Moreover, the Potency result in assay [13], in assay [14], in assay [15], in assay [16], in [17] and in [18] was “inactive” each time. Moreover, the Potency entry in assay [19] was “inactive”.
